Screening data: PubChem, several laboratories
Rows were chosen to be rich in hits. Some 2.3% of all compounds tested hit in one or more screens of this group.
IDE cell activ – activators of human insulin-degrading enzyme in cells | activation, % at 5.96 µM | HEK cells, FAbeta-B cleavage, fluorescence polarization; 0% vehicle, 100% cell-free pure enzyme wells | AID 493087 | 0.073% of 340,000 active;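 active = activation above the mean of all tested compounds plus 3 SD, set per screening campaign, cut at about 17% in these data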
Rin1-Abl PPI inh – inhibitors of human Rin1-Abl protein interaction | P00519+Q13671 | TR-FRET Rin1/Abl binding, biochemical | inhibition, % at 7.35 µM | 0.4% of 360,000 active; in the data active = inhibition above about 5%, passing the limit was not always enough
TPT1 inhibitor – inhibitors of Candida albicans tRNA 2'-phosphotransferase TPT1; 0.81% of 300,000 active; inhibition, % at 5 µM; recombinant caTPT1, FP RNA substrate dephosphorylation;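 active = inhibition above the mean of all tested compounds plus 3 SD, set per screening campaign, cut at about 24% in these data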
IDE inh – inhibits human insulin-degrading enzyme in HEK cells; FAbetaB cleavage, fluorescence polarization; inhibition, % at 5.59 µM; 0.41% of 320,000 active;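 active = percent inhibition above the average of all tested compounds plus 3 SD, set per screening campaign, cut at about 16% in these data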;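 also: IDE supplied by intact live HEK cells; FP after avidin binding of uncleaved biotin substrate so inhibition keeps polarization high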
Calb FLC – C. albicans growth modulation with fluconazole; 0.57% of 300,000 active; C. albicans CaCi-2 (fluconazole-resistant clinical isolate) + fluconazole, Alamar Blue growth, 48 h; growth inhibition, % (concentration not given with the values);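 active = growth inhibition above about 58% in most replicates, limit read from the data, passing the limit was not always enough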;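 also: all wells also contain fluconazole at 8 µg/ml as a sub-toxic cotreatment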
Rpn11 inh – Rpn11 (human) deubiquitinase inhibition; O00487; human 26S proteasome, Ub4-pepOG fluorescence polarization; 20S core pre-blocked with epoxomicin; inhibition, % at 20 µM; 0.59% of 360,000 active; AID 588493;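 active = inhibition at 20 µM, scaled to each plate's controls, above about 33%, limit read from the data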
Target sequence (O00487 whole entry, looked up): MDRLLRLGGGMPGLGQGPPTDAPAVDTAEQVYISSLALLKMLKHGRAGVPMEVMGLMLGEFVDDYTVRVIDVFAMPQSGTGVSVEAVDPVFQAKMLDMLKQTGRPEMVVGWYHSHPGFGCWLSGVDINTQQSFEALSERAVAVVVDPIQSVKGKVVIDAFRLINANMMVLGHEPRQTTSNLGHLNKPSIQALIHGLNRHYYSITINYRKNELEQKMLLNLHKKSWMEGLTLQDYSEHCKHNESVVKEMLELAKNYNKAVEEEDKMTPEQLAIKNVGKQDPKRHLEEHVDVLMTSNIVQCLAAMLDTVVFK
Rin1 Abl conf – Rin1-Abl interaction inhibition confirmation; shares compounds with Rin1-Abl PPI inh; TR-FRET Rin1-Abl binding, purified proteins; inhibition, % at 7.35 µM; 49% of 1,300 active
GFP quench-1 – quenches GFP fluorescence, counter-screen for Rin1-Abl inhibitors; shares compounds with Rin1-Abl PPI inh; inhibitors/quenchers counterscreen; inhibition, % at 6.75 µM; 8.5% of 1,300 active; AID 602125;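 also: ABL1-eGFP fusion protein alone without its partner RIN1-SBP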
GFP quench dose – counter-screen for Rin1-Abl inhibitors: GFP quenchers, dose response; shares compounds with Rin1-Abl PPI inh; GFP fluorescence interference/quenching counterscreen; IC50, µM; 230 tested, under 10 active; AID 602182; call rule not given here;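 also: ABL1-eGFP fusion protein alone without its RIN1 binding partner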
GFP quench-2 – GFP quenching artifact for Rin1-Abl inhibitor hits; shares compounds with Rin1-Abl PPI inh; GFP fluorescence quenching counterscreen, biochemical; IC50, µM; 25 tested, under 10 active; AID 602397; call rule not given here
Of the large screens only hits and unclear results are named; the others gave an inactive call (follow-up assays come after a bar, where shown). Rule as the data show it, unless noted: active = inhibition above about 6.5%; inactive = the rest.

O=C(Cc1ccc(NC2=NC3CS(=O)(=O)CC3S2)cc1)NCCc1ccccc1 (stereo not drawn)	Rin1-Abl PPI inh 6.5 | Rin1 Abl conf inactive | GFP quench-1 inactive
COc1ccc(CCNC(=O)c2ccc(NC3=NC4CS(=O)(=O)CC4S3)cc2)cc1OC (stereo not drawn)	Rin1-Abl PPI inh 18.5 | Rin1 Abl conf 22.3 | GFP quench-1 inactive | GFP quench dose inactive
C[C@@H]1C=C(C(=O)NCc2nc3ccccc3[nH]2)O[C@H](OCc2ccc(CO)cc2)C1	none
O=C(CCS(=O)(=O)c1ccccc1)Nc1nc2cc3c(cc2s1)OCO3	none
CCOC(=O)/C=c1/s/c(=C/c2ccc3cc(OC)ccc3c2)c(=O)n1CC(=O)NCC1CCCO1 (stereo not drawn)	none (not shown: TPT1 inhibitor, IDE inh, Calb FLC, Rpn11 inh)
CC[C@]12c3[nH]c4ccc(OC)cc4c3CCN1C(=O)C(CC(=O)NCC13CC4CC(CC(C4)C1)C3)C[C@@H]2C(=O)N1CCN(C(=O)C2CC2)CC1 (stereo partly drawn)	Rin1-Abl PPI inh 19.4 (no result: TPT1 inhibitor, IDE inh, Calb FLC) | Rin1 Abl conf 23.8 | GFP quench-1 inactive | GFP quench dose inactive
Cc1ccc(S(=O)(=O)N2CCN(C(=O)c3ccccn3)CC2)c(C)c1	none
O=C(c1ccncc1)N1CCN(C2CCCCC2)CC1	Rin1-Abl PPI inh 10.0 | Rin1 Abl conf inactive | GFP quench-1 inactive
O=C(NCc1ccc(F)cc1)c1cc(C2CCCCN2S(=O)(=O)Cc2ccccc2)on1 (stereo not drawn)	none (no result: IDE cell activ, TPT1 inhibitor, IDE inh, Calb FLC)
COc1ccc(N2CCN(C(=O)c3cc4c(s3)CCCCC4)CC2)cc1	none (no result: TPT1 inhibitor, Calb FLC)
CN(CC(=O)Nc1ccc(N2CCOCC2)cc1)C(=O)CCCOc1ccc(Cl)cc1Cl	Rin1-Abl PPI inh 11.5 | Rin1 Abl conf inactive | GFP quench-1 inactive
Cc1ccc(CNC(=O)Cc2ccc(NC3=NC4CS(=O)(=O)CC4S3)cc2)cc1 (stereo not drawn)	Rin1-Abl PPI inh 10.5 | Rin1 Abl conf inactive | GFP quench-1 inactive
COc1cc(C(C)=O)ccc1OCC(=O)Nc1ccc(Cl)c(S(=O)(=O)N2CCOCC2)c1	none (no result: TPT1 inhibitor, Calb FLC)
O=C(CCl)Nc1ccc(N=Nc2ccccc2)cc1	none (no result: TPT1 inhibitor, IDE inh)
CC(=O)C1=C(C)OC(N)=C(C#N)C1c1cc([N+](=O)[O-])ccc1Cl (stereo not drawn)	none
O=C(COC(=O)Cc1c[nH]c2ccccc12)Nc1ccc(Cl)cc1	none (no result: IDE cell activ, TPT1 inhibitor, IDE inh, Calb FLC)
CCOC(=O)N1CCN(C(=O)c2cn(CC)c3ccc(S(=O)(=O)N(C)C4CCCCC4)cc3c2=O)CC1	none
Cc1ccc(NC(=O)COC(=O)Cc2c[nH]c3ccccc23)cc1F	Rin1-Abl PPI inh 10.1 (no result: TPT1 inhibitor, IDE inh, Calb FLC) | Rin1 Abl conf inactive | GFP quench-1 inactive
Cc1ccc(C2=NC(=O)/C(=C/c3cc(O)c(O)c(Br)c3)S2)cc1	Rin1-Abl PPI inh 8.5 (no result: TPT1 inhibitor, IDE inh, Calb FLC) | Rin1 Abl conf 15.1 | GFP quench-1 41.1
CSc1ccccc1OCc1cc(C(=O)N2CCNC(=O)C2)no1	Rin1-Abl PPI inh 48.0 | Rin1 Abl conf 40.3 | GFP quench-1 inactive | GFP quench dose inactive | GFP quench-2 inactive
NS(=O)(=O)c1ccc(CCNC(=O)COC(=O)Cc2ccc(Cl)cc2)cc1	none (no result: IDE cell activ, TPT1 inhibitor, IDE inh, Calb FLC)
Nc1nccc(NCCSCc2ccccc2)n1	none (no result: TPT1 inhibitor, IDE inh, Calb FLC)
Cc1cccc(NC(=O)CC(=O)Nc2cccc(C)c2)c1	none
Cc1ccc(S(=O)(=O)N2CCN(C(=O)CSc3ccccn3)CC2)c(C)c1	Rin1-Abl PPI inh 8.2 | Rin1 Abl conf inactive | GFP quench-1 inactive
CC[C@]12c3[nH]c4ccc(Cl)cc4c3CCN1C(=O)[C@@H](CC(=O)NCCCN(C)C)C[C@@H]2C(=O)N1CCN(C(=O)c2ccco2)CC1	Rin1-Abl PPI inh 21.9 (no result: TPT1 inhibitor, IDE inh, Calb FLC) | Rin1 Abl conf 21.7 | GFP quench-1 inactive | GFP quench dose inactive
COc1ccccc1CNC(=O)C(Cc1ccccc1)NC(=O)c1ccccc1 (stereo not drawn)	none (no result: TPT1 inhibitor, Calb FLC)
